The record followed here is PubChem BioAssay (NCATS).

Results filed as inconclusive are left out. Calls of active or inactive are those of the source. Calls come from the whole dose curve.

Sequence of Vitamin D3 receptor (Homo sapiens) (P11473 whole entry, looked up): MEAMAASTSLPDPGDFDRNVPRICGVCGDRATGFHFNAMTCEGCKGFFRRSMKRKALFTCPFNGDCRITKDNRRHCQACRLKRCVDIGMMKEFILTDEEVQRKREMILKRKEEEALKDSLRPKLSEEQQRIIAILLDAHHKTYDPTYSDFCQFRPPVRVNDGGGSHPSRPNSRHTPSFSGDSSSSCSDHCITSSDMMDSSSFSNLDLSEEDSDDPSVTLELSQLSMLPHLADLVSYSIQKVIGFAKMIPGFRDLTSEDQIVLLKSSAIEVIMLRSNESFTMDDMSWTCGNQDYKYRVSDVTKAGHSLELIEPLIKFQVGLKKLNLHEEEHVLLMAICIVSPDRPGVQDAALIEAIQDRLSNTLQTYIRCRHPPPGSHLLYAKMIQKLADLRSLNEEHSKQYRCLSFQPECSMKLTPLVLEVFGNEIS

The assay addresses Vitamin D3 receptor (Homo sapiens) (UniProt P11473). In words: qHTS assay for small molecule antagonists of vitamin D receptor signaling (AID 588541).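 Note: receptor activated by calcitriol during compound treatment.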 The note with it: HEK293T VDR-UAS-bla, beta-lactamase ratio, antagonist mode; series mostly up to 76.7 µM. An excerpt:
NIH Chemical Genomics Center [NCGC]
U.S. Environmental Protection Agency [EPA]
National Institutes of Environmental Health Sciences [NIEHS]
National Toxicology Program [NTP]
The Vitamin D receptor (VDR) is a member of nuclear hormone receptor superfamily and it plays a critical role in calcium homeostasis and bone metabolism. It plays a role in inducing cell differentiation, inhibiting cell growth and in thrombogenicity. So, VDR that mediates these effects represents a pharmacological target in prevention and treatment of hyperproliferative malignancies, such as cancer and psoriasis, cardiovascular, immunological, inflammatory and renal diseases etc.
NCGC Assay Protocol Summary
Using a beta-lactamase reporter-gene under control of Vitamin D receptor (VDR) response element, a cell-based assay [GeneBLAzer (VDR -UAS-bla assay developed by Invitrogen] was used to measure VDR ligands signaling. GeneBLAzer VDR -UAS-bla HEK293T cells were used with assay medium containing 2% charcoal-stripped FBS. The assay was performed in clear bottom black Greiner 1536-well plates. Library compounds were measured for their ability to inhibit the reporter gene activity. Compounds were screened in a titration series in 1536-well format. The fluorescence intensity (405 nm excitation, 460/530 nm emission) was measured using an EnVision plate reader. Data was normalized relative to 1-alpha,25-Dihydroxy vitaminD3 control (50 nM, 100%) and DMSO only wells (basal, 0%). Concentration-response titration points for each compound were fitted to the Hill equation yielding concentrations of half-maximal inhibition (IC50) and maximal response (efficacy) values.
qHTS protocol for VDR beta-lactamase assay in antagonist mode
[Step] [Parameter] [Value] [Description]
1. Reagent; 5 uL; 2000 cells/well
2. Incubation; 37 C for 5 hrs
4. Controls (DMSO); 23 nL,
5. Agonist (Stimulator); 1uL; 1-alpha,25-Dihydroxy vitaminD3 at 50 nM and 3 nM final concentrations
6. Incubation; 37 C for 16 hrs
7. Detection reagent; 1 uL of CCF4-dye
8. Incubation; RT for 2 hrs
9. Detection; Fluorescence; Envision plate reader
A general note: Quantitative high-throughput screening tests each substance at several concentrations.
As to `C=CCCCCCCC=C`, the result was inactive. Regarding `NS(=O)(=O)O`, the outcome was inactive. On to `CCCCC/C=C/C=C/C=O`, for which the outcome was inactive. For the molecule `NC(=O)/N=N/C(N)=O`, the outcome was inactive. With `CNC(=O)c1ccccc1` the entry was “inactive”; with `ClC/C=C/CCl`, “inactive”.

In the case of `NC(=O)CCCCC(N)=O`, the outcome was inactive. In the case of `O=CNc1ccccc1`, the outcome was inactive. Turning to `c1ccc(Oc2ccccc2)cc1`, the result was inactive. As for `COc1ccc(N)c(C)c1`, the outcome was inactive. As to `CC(C=O)Cc1ccc(C(C)(C)C)cc1` (stereo not given), the outcome was inactive. With `C(=C/c1ccccc1)/c1ccccc1` the entry was “inactive”; with `CCC(C)=O`, “inactive”. For `Cc1cccc([N+](=O)[O-])c1C(=O)O`, the outcome was inactive. For `CC(C)N=C=NC(C)C`, the result was inactive. Then `Cc1ccc(Cl)cc1`, with “inactive”.

As to `OC(CCl)CCl`, the result was inactive. With `CC(C)=C1CCC(C)CC1=O` (stereo not given) the entry was “inactive”. As for `CC(=O)c1cc(C)oc1C`, the result was inactive. On to `CCC=O`, for which the outcome was inactive. As to `CC(=O)c1ccccn1`, the outcome was inactive. On to `Cc1ccccc1Br`, for which the outcome was inactive. As for `Cc1cc(C)c(N)cc1C`, the outcome was inactive.

As to `Cc1cccc2ccccc12`, the result was inactive. `Cc1ccc(N(C)C)cc1`: the result was inactive. As to `CCCCC=O`, the outcome was inactive. Regarding `Cc1nc2ccc(Cl)cc2[nH]1`, the outcome was inactive.

Turning to `CC(=C/C=C/C(C)=C/C=C/C=C(C)/C=C/C=C(C)/C=C/C(=O)O)/C=C/C(=O)O`, the result was inactive. For the molecule `CCOc1ccc(NC(C)=O)cc1N`, the outcome was inactive.

Take `O=C1CCCCC1`: the outcome was inactive.

On to `O=[N+]([O-])c1ccc(NCCO)c(OCCO)c1`, for which the result was inactive.

With `O=Nc1ccc(NO)cc1`, the result was inactive. In the case of `c1ccc2c(c1)Oc1ccccc1S2`, the outcome was inactive. In the case of `Cc1ccc2c(c1[N+](=O)[O-])C(=O)c1ccccc1C2=O`, the result was inactive. As for `CCOCCO`, the outcome was inactive. On to `O=C(O)c1ccc(CO)o1`, for which the outcome was inactive.

For the molecule `CC(C)(O)CCC(C)(C)O`, the outcome was inactive. For the molecule `CCCCCCCN`, the result was inactive. With `CC=C(Cl)Cl`, the outcome was inactive. On to `Cc1cc([N+](=O)[O-])ccc1N`, for which the outcome was inactive.
